Compound activity from PubChem.
VP16 counter = Gal4-VP16 reporter inhibition counter-screen | Potency, µM (top dose mostly 53.6 µM), inactives show at the top dose activity, negative = inhibition, hits mostly inhibitors | actives 3.5% (n = 310,000) | Drosophila S2 Gal4-VP16 UAS-luciferase, luminescence, 20 h;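 also: Gal4-VP16 expression switched on by copper sulfate through the metallothionein promoter; potency is read from the fitted curve at half-maximal effect; % is scaled to controls: 0 for no effect and ±100 for the full control effect; nearly all actives have a fitted effect of over 50% in size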
BRCA1 expr up = increases BRCA1 expression; Potency, µM (doses to about 46.1 µM), for the others: at the highest dose activation, usual class: activators; MCF7-BRCA1-FFLuc reporter, luminescence, 48 h; response scale: scaled: vehicle 0%, 10 µM genistein 100%; actives 1.1% (n = 380,000); also: potency is read from the fitted curve at half-maximal effect; nearly all actives have a fitted effect of over 80% in size
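Compounds are tested at multiple concentrations on MCF7 BRCA1-luciferase reporter cells seeded at 2000 per well; after 48 h, a single luminescence end-point is taken and curves fitted to the normalized data.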
Giardia killer = kills Giardia lamblia; activity change, % at 7.66 µM, hits read low; Giardia lamblia trophozoite viability; actives 0.15% (n = 340,000); in the data active = activity change below about -80%; inconclusive = between about -30% and that limit;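 also: parasites exposed to compound for two days anaerobically before the ATP read; % is scaled to controls: 0 for no effect and ±100 for the full control effect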
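Giardia trophozoites, 100 cells per well, were exposed to compounds for 48 hrs at 37 deg C under anaerobic conditions; viability was then read as ATP content by bioluminescence after 15-30 min at room temperature.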
ELG1 repair inh = blocks ELG1-dependent DNA repair in HEK293T cells; HEK293T ELG1-luciferase reporter, luminescence, 16 h; DNA damage induced by 5-fluorouridine; Potency, µM (titrated, usually from 46.1 µM), for the others: top-dose activity change, negative = inhibition, usual class: inhibitors; actives 2.3% (n = 330,000); AID 504467; also: potency is read from the fitted curve at half-maximal effect; % is scaled to controls: 0 for no effect and ±100 for the full control effect; nearly all actives have a fitted effect of over 55% in size
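5-Fluorouridine DNA damage + compound/DMSO, 2,000 cells/well, 16 h, 37 °C/5% CO2. ONE-Glo, 30 min RT, luminescence. Readout = decrease in reporter signal.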
p53 reactivation = re-activators of mutant p53; H1299 p53-A138V BP100-luciferase reporter, luminescence, 24 h; Potency, µM (titrated, usually from 92.2 µM), for the others: top-dose activity change, positive = activation, actives largely listed as activators; actives 0.063% (n = 320,000); also: potency is read from the fitted curve at half-maximal effect; % of control where 0% means no effect; nearly all actives have a fitted effect of over 45% in size
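p53-null H1299 cells stably carrying temperature-sensitive p53-A138V and a BP100-luciferase reporter were pinned with compounds (4-point, 1:5 series) and held 24 hrs at 37 deg C. Luminescence was read 10 min after detection reagent.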
RORgamma inh = ROR gamma (mouse) transcription inhibition | Potency, µM (series often up to 53.6 µM), for inactives: at the top dose activity change, negative = inhibition, actives largely listed as inhibitors | AID 2551 | actives 5.4% (n = 310,000) | P51450 | Drosophila S2 Gal4-RORgamma UAS-luciferase reporter, 20 h; also: potency is read from the fitted curve at half-maximal effect; % is scaled to controls: 0 for no effect and ±100 for the full control effect; nearly all actives have a fitted effect of over 60% in size
Target sequence (P51450 whole entry, looked up, the tested form may be a part): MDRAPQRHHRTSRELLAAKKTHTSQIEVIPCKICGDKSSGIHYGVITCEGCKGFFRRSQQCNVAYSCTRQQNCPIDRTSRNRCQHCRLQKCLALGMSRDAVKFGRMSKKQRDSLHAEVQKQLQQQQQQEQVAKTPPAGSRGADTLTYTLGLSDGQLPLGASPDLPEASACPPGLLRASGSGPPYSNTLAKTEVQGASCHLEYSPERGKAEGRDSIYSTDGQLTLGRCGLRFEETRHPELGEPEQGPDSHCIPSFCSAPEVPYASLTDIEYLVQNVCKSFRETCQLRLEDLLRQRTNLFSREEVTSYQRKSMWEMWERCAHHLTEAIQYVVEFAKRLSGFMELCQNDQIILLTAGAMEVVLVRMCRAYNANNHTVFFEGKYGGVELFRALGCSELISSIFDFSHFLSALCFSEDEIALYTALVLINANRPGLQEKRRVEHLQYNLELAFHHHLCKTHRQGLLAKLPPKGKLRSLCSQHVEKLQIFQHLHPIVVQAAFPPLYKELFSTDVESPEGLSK
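Using a luciferase readout, inhibitors were identified by reduced reporter activity in Drosophila cells coexpressing a copper-inducible Gal4–ROR gamma fusion and UAS-driven Photinus luciferase, incubated 20 hr after 700 uM copper sulfate.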
* hit, by the source's call; u = inconclusive; x = no result shown. A selection: hits, their analogues and other compounds. The true share with any hit is near 7.6%. Unless noted, calls follow the shape of the dose curve; as a rule, active = well fitted curve in the direction sought with a large enough effect; inconclusive = small, poorly fitted or top-dose-only effect, or another doubt; inactive = no such curve, though single readings can be large; an effect the other way counts as inactive or inconclusive.

SMILES	VP16 counter	BRCA1 expr up	Giardia killer	ELG1 repair inh	p53 reactivation	RORgamma inh
CCNC(=S)N1CCc2cc(OC)c(OC)cc2C1COc1ccc(OC)cc1 (configuration not stated)	-17%	0%	-15	u	-3%	6%
CCCCCn1c(SCC(=O)OCC)nc2cc(C(=O)N3CCC(C(N)=O)CC3)ccc2c1=O	-9%	7%	-9	-2%	11%	6%
CC(=O)Nc1ccc(C2=NN(Cc3nnc(-c4ccccc4)o3)C(=O)SC2)cc1	-7%	-12%	15	16µM*	-18%	35%
O=c1c2ccccc2[nH]c(=S)n1CCN1CCN(Cc2ccccc2)CC1	u	-23%	-14	1%	7%	35µM*
Cc1ccc2nc(C)/c(=N\O)c(C)nc2c1	-2%	17%	0	u	u	11µM*
C1CNCCOCCNCCN1	-9%	-1%	8	17%	5%	-14%
Cc1c(CCC(=O)O)c(=O)oc2cc3occ(-c4ccc(Cl)cc4)c3cc12	-3%	-13%	-17	-10%	-6%	12%
CC(C)(C)c1ccc(-c2nnc(SCC(=O)O)n2N)cc1	0%	-7%	u	7%	0%	-40%
COC(=O)c1ccccc1NC(=S)N(Cc1ccc2c(c1)OCO2)Cc1cc2cc(OC)ccc2[nH]c1=O	u	-25%	3	10µM*	-13%	33%
CCc1ccc(C(C#N)=CC=Cc2ccccc2)cc1	x	74%	x	x	x	x
Cn1c(=O)c2c(nc(Br)n2Cc2ccccc2Cl)n(C)c1=O	0%	0%	-15	-7%	4%	-3%
CN(C)c1ccc(CNc2nc3ccccc3s2)cc1	7.9µM*	x	x	u	u	5µM*
CCOC(=O)C1=C(C)N(C)C(C)=C(C(=O)OCC)C1c1ccc(Cl)cc1	22µM*	-68%	3	-6%	-7%	-25%
Cc1ccccc1OCc1nnc(SCCN2CCCC2)n1-c1ccccc1	u	-37%	-10	10%	-2%	11µM*
O=C(N/N=C\c1ccc([N+](=O)[O-])o1)C1COc2ccccc2O1 (configuration not stated)	u	-90%	-82*	1%	-5%	-43%
COc1ccc(S(=O)(=O)NCC(=O)N(CC(=O)NCC2CCCO2)c2cc(C)ccc2C)cc1 (configuration not stated)	-9%	-11%	-13	0%	-6%	33%
Cc1ccc(Nc2nc3ccccc3s2)cc1	u	-18%	3	u	u	u
CC(=O)N(C)c1ccc(NC(=S)Nc2ccc(C(C)C)cc2)cc1	22µM*	41%	-5	u	1%	7.1µM*
Cc1cc(F)ccc1S(=O)(=O)N1CCCOC1CNC(=O)C(=O)NCc1ccccn1 (configuration not stated)	-8%	-7%	10	2%	-13%	12%
CC(=O)SC1CC(=O)N(c2c(C)cccc2C)C1=O (configuration not stated)	u	7%	-10	-22%	29%	10µM*
CCNc1cc2oc(=O)c(CN3CCOCC3)c(C)c2cc1C	-4%	0%	16	5%	1%	-19%
Cc1ccc(N2C(=O)N(CC(=O)Nc3ccc(C)cc3[N+](=O)[O-])C(=O)C2C)cc1 (configuration not stated)	x	-3%	9	23%	8%	x
O=C(O)c1ccc(/C=N/NC(=O)C(O)(c2ccccc2)c2ccccc2)cc1	x	8%	-21	11%	x	x
CN(C)c1ccc(/C=N/N(CCC(=O)NC(C)(C)C)C2=NS(=O)(=O)c3ccccc32)cc1	-5%	15%	5	u	0%	25%
Cc1cc(NC(=O)CN2CCC(O)CC2)nc2c1c(=O)oc1ccccc12	x	21%	x	x	x	x
COc1ccc(CC(=O)Oc2cc(C)[nH]c(=O)c2[N+](=O)[O-])cc1	-1%	12%	-11	u	-2%	-3%
CCNc1ccc(Br)cc(C(=O)/C=C/c2c(Cl)cccc2Cl)c1=O	u	-109%	4	u	-29%	10µM*
CN1/C(=C\P(=O)(N(C)C)N(C)C)C(C)(C)c2ccccc21	7.9µM*	-75%	-6	-1%	13%	-39%
O=C(NCCc1ccccc1)Nc1ccc(Cl)cc1	4%	5µM*	4	u	u	18%
